The source of these data is the supplement of paper PMC11006884.

Of roughly 6,500 targets only a part is listed; those with a hit were picked by preference. About 2% of all pairs of compound and target were hits. Unmarked numbers belong to inactive results.

UniProt P56192, sequence (P56192 whole entry, looked up): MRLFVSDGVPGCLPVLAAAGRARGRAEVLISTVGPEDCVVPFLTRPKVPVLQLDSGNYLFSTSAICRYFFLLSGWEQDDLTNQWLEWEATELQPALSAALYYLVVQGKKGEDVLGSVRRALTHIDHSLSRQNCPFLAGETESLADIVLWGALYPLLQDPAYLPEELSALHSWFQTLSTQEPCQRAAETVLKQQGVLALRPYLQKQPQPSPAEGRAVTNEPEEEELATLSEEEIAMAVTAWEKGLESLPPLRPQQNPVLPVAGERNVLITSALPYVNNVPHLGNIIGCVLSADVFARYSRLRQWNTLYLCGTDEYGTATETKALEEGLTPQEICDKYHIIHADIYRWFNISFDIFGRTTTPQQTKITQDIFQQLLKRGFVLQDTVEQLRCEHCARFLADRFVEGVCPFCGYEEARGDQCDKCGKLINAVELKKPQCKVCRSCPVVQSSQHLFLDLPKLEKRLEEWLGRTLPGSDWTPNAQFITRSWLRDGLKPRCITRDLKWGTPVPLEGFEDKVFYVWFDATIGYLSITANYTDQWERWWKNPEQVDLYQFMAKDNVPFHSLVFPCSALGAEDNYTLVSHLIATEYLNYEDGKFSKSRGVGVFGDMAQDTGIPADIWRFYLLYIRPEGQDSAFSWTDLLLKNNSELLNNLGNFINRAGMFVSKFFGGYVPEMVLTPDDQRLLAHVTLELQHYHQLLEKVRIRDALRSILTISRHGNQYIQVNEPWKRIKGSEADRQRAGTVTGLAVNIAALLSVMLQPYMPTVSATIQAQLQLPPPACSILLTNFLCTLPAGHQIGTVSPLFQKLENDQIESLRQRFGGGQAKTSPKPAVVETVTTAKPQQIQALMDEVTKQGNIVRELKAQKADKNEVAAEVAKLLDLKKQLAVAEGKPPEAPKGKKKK
UniProt P55265, sequence (P55265 whole entry, looked up): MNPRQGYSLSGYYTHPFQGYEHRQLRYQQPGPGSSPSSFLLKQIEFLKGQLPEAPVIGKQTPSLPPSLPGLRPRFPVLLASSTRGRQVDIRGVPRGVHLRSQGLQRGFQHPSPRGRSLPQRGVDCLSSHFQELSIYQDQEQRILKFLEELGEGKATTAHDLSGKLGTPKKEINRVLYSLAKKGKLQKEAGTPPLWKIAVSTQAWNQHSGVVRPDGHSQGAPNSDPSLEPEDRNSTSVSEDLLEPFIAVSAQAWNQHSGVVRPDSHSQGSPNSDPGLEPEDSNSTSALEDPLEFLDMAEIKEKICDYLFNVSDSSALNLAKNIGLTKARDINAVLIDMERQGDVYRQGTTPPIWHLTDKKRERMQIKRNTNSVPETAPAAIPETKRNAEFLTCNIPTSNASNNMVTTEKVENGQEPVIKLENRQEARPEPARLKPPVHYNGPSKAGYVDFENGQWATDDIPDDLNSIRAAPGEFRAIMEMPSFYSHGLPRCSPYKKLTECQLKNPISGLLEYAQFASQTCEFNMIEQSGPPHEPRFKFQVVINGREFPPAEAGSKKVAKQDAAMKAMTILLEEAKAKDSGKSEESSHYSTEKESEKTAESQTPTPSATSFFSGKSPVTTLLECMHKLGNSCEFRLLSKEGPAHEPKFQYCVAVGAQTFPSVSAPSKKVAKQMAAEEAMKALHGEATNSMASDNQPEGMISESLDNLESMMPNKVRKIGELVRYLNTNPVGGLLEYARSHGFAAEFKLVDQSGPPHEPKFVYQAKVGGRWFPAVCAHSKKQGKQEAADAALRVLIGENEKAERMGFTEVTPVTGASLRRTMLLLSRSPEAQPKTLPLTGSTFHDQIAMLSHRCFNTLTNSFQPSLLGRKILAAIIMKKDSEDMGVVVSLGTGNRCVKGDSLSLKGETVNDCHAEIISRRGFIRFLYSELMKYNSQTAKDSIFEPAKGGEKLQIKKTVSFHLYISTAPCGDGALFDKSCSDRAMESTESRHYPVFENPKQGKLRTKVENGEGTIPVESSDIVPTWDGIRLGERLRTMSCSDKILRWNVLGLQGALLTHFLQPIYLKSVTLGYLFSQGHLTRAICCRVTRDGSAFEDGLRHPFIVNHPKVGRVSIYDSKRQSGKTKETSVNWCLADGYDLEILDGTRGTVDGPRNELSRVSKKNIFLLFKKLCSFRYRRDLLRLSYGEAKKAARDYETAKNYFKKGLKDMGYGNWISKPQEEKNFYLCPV
UniProt Q13111, sequence (Q13111 whole entry, looked up): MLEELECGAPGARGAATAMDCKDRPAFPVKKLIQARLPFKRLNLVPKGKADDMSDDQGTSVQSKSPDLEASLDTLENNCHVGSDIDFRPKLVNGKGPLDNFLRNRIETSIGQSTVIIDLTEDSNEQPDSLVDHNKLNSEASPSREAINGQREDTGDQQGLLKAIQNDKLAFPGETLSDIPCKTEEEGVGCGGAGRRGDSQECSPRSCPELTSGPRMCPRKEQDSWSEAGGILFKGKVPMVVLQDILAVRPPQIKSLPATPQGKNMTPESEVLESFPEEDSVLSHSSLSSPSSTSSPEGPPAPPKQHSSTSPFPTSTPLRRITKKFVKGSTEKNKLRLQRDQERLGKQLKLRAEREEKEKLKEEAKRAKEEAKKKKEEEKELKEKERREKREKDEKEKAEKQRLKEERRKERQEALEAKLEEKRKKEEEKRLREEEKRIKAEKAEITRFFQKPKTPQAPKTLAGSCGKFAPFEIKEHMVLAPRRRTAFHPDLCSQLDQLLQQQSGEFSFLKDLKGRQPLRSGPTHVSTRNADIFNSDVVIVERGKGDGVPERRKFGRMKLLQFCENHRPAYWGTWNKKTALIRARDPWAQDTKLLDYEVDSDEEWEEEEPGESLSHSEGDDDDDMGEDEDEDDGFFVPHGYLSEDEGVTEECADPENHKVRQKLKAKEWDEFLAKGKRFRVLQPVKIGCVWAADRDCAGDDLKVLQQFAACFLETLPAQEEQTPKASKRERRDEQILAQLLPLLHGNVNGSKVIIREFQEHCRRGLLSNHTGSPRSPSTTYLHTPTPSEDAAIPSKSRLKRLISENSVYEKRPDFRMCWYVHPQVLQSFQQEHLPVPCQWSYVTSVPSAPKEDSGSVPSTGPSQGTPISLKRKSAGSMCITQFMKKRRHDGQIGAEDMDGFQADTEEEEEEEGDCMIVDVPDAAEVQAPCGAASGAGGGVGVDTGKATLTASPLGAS
UniProt Q13418, sequence (Q13418 whole entry, looked up): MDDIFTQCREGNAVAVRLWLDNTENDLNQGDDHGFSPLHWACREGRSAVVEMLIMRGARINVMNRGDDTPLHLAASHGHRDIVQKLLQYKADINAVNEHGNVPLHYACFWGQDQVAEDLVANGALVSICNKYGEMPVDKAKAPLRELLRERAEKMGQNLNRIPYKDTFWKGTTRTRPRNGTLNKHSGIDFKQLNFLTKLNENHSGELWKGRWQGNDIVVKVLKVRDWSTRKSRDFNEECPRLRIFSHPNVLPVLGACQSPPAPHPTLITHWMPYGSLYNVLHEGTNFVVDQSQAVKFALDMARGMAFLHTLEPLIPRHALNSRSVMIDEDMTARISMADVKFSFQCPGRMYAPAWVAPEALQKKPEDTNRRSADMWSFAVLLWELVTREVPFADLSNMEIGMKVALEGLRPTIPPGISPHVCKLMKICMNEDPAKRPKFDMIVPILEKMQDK
UniProt Q08379, sequence (Q08379 whole entry): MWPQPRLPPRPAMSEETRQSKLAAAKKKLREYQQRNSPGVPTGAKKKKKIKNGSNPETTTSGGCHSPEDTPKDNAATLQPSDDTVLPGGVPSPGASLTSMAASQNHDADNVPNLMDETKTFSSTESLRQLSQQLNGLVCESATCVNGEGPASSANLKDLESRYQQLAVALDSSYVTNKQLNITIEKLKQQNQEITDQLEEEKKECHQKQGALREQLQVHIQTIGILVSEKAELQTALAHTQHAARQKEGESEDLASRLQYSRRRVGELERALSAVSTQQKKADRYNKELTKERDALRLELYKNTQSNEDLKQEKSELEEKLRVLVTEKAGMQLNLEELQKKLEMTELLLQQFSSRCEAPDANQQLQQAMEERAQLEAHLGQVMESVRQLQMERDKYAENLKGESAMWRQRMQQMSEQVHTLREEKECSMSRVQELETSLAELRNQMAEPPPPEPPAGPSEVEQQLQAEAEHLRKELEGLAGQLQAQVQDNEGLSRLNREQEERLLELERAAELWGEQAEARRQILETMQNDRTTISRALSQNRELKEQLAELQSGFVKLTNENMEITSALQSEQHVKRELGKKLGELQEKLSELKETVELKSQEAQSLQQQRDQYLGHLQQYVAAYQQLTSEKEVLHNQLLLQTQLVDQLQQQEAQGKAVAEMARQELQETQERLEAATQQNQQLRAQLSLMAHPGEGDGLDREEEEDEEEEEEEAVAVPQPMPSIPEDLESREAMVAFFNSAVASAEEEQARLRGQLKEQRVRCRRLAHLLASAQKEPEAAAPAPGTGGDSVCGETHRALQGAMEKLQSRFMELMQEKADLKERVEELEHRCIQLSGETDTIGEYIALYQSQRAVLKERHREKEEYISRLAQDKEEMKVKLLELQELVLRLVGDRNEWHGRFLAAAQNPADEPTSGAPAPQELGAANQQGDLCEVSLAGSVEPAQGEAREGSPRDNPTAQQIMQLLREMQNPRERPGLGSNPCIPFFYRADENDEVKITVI
UniProt Q13838, sequence (Q13838 whole entry, looked up): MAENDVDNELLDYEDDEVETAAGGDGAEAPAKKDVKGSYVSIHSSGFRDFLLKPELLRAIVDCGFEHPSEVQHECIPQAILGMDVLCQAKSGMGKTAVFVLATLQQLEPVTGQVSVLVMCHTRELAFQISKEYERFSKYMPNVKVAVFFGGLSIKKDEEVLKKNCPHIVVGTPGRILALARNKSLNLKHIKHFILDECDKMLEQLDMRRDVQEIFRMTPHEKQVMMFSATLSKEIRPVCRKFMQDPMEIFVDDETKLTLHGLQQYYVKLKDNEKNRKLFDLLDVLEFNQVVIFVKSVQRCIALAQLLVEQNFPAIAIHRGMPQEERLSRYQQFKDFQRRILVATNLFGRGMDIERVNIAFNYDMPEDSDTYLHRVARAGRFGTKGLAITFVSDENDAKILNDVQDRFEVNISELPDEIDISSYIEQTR

Compound in the test: COC(=O)C#Cc1ccccc1 [methyl 3-phenylpropiolate]
Nature of the test: log2 ratio of iodoacetamide-alkyne labeling of the cysteine site, DMSO over compound (competition); higher = stronger covalent engagement of the cysteine by the compound, active = 1 or more. As to conditions: 500 µM; treatment time 1 h; system: HEK293T cell lysate. In a few lines: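 HEK293T lysate (2 mg/mL) was incubated with electrophile (500 µM) or vehicle for 1 h at ambient temperature and then with iodoacetamide alkyne for 1 h. Labelled proteins were clicked to sCIP-TMT reagents, pooled, digested, enriched on streptavidin and measured by Orbitrap Eclipse LC-MS/MS with FAIMS, with FragPipe quantification. The per-cysteine log2 competition ratio is mean control-channel reporter intensity over mean compound-channel reporter intensity. Across three replicates with duplicate channels, cysteines quantified in only one replicate were excluded.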
For the target COPB1 C248 (UniProt P53618), the “log2 ratio of iodoacetamide-alkyne labeling” value (“log2 ratio” below) is -0.00654. Consider PCM1 C957 (UniProt Q15154), for which the “log2 ratio” value was 2.43 (active). The value for NOTCH2 C1357 (UniProt Q04721) was 1.55 (active); that for PITRM1 C313 (UniProt Q5JRX3) was 0.195; that for LGALS3BP C489 (UniProt Q08380) was 1.72 (active).

As for TSR1 C329 (UniProt Q2NL82), the “log2 ratio” value is 0.425. As to LAGE3 C23 (UniProt Q14657), the “log2 ratio” value was 0.594.

In the case of ADAR C392 (UniProt P55265), the “log2 ratio” value is 0.693. As for UniProt Q13242_C138, the “log2 ratio” value is 0.112. The value for FOXK1 C665 (UniProt P85037) was 0.531; that for TARBP1 C483 (UniProt Q13395) was 1.21 (active); that for UniProt Q05655_C127 was 0.196. For the target SPCS2 C26 (UniProt Q15005), the “log2 ratio” value was 1.62 (active). The value for DYNC1H1 C3147 (UniProt Q14204) was 0.433. Regarding IAH1 C9 (UniProt Q2TAA2), the “log2 ratio” value is 2.43 (active). Next, UniProt Q13155_C23: 1.24 (active); BLM C704 (UniProt P54132): 0.6. Next, UniProt P60709_C217: 0.0537; CNN3 C173 (UniProt Q15417): 1.01 (active); UniProt P62330_C155: 0.452. As to ILK C422 (UniProt Q13418), the “log2 ratio” value was 0.358. ACTR3 C235 (UniProt P61158): the “log2 ratio” value is 1.28 (active). With DDX39B C198 (UniProt Q13838), the “log2 ratio” value was -0.129. For the target ACOX1 C199 (UniProt Q15067), the “log2 ratio” value is 0.0457. For the target PPP5C C452 (UniProt P53041), the “log2 ratio” value is 0.0827.

For the target TCOF1 C1298 (UniProt Q13428), the “log2 ratio” value was 0.666. On to PDCD11 C151 (UniProt Q14690), for which the “log2 ratio” value is 0.508. As for GFPT1 C55 (UniProt Q06210), the “log2 ratio” value was 0.387. In the case of MARS C12 (UniProt P56192), the “log2 ratio” value was 0.428. Next, UniProt Q5MNZ6_C6: 0.235. The value for UniProt P78527_C4061 was 0.465; that for CHAF1A C190 (UniProt Q13111) was 1.08 (active); that for GOLGA2 C794 (UniProt Q08379) was 1.07 (active).

On to UniProt P60842_C134, for which the “log2 ratio” value was 0.0481. Next, FHL1 C10 (UniProt Q13642): -0.136; KIF11 C450 (UniProt P52732): 0.0207.
